Screening results as filed in PubChem BioAssay.
SARS PLP yeast: qHTS of Yeast-based Assay for SARS-CoV PLP; S. cerevisiae expressing SARS-CoV PLpro, growth rescue; Potency, µM (titrated, usually from 32.9 µM), most hits filed as activators; hit rate 0.19% among 330,000; AID 485353, 2010; calls by dose curve; also: nearly all actives have a fitted effect of over 55% in size
Lassa entry inh: qHTS for Inhibitors of binding or entry into cells for Lassa Virus; Lassa virus pseudotype entry inhibition, cell reporter; Potency, µM (highest dose often 37.9 µM), most hits filed as inhibitors; hit rate 1.2% among 300,000; calls by dose curve; tested in HEK293 cells; also: nearly all actives have a fitted effect of over 50% in size
Marburg entry inh: qHTS for inhibitors of binding or entry into cells for Marburg Virus; Marburg virus pseudotyped entry inhibition, cell reporter; Potency, µM (top dose mostly 37.8 µM), most hits filed as inhibitors; hit rate 1.8% among 300,000; AID 540276, 2011; calls by dose curve; tested in HEK293 cells
FMDV inh: High Throughput Screening for Foot and Mouth Disease Virus Antivirals; hit rate 1.2% among 410,000; Potency, µM (highest dose often 57.9 µM), usual class: inhibitors; FMDV antiviral cell-based qHTS; calls by dose curve; tested in HEK293T cells; also: read-out not given here; nearly all actives have a fitted effect of over 45% in size
HCV inhibitor: qHTS Assay for Inhibitors of Hepatitis C Virus (HCV) | AID 651820, 2012 | Potency, µM (titrated, usually from 41.8 µM), actives largely listed as inhibitors | hit rate 3.4% among 340,000 | Huh7.5.1 HCVcc-Cre infection, luciferase reporter, 44 h; active = well fitted inhibition curve with a large enough effect; inconclusive = small, poorly fitted or top-dose-only effect, or another doubt; inactive = no such curve, though single readings can be large or run the other way
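Cells (1,000/well) were plated 4 h before compound, then infected with HCVcc-Cre virus (~0.5 moi). After 44 h further culture, infection was read as luciferase luminescence following a 15 min substrate incubation at room temperature.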
HCMV inh: qHTS Assay for inhibitors of the human cytomegalovirus (HCMV); activity change, negative = inhibition, % at 57.5 µM; hit rate 4.5% among 410,000; HFF cells, HCMV-luciferase reporter, 72 h; stronger effect = lower value; AID 1259415, 2018; in the data active = activity change below about -60%; inconclusive = no clear call, values can overlap the other calls; inactive = above about -39%
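After 16 h attachment at 37C, HFF cells received test compound and HCMV-luciferase (1 PFU/cell); reporter luminescence read 72 h later, data normalized against buffer-only and known inhibitor Salinomycin.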
A number is an active result; . = inactive; ? = inconclusive; / = no result shown; [ ] = remark or other dose. Rows were chosen to be rich in hits. Some 8% of all compounds tested hit in one or more screens of this group.

SMILES	SARS PLP yeast	Lassa entry inh	Marburg entry inh	FMDV inh	HCV inhibitor	HCMV inh
O=C1[C@H]2[C@H]3[C@H](O)[C@H](O)C/C(=N\OCc4ccccc4)[C@@H]3CC[C@H]2C(=O)N1C1CCCCC1	/	/	.	/	/	/
COC(=O)CSc1nnc(-c2cccc(O)c2)o1	/	.	/	.	/	-65
CCCC(=O)Nc1sc2c(c1C(=O)OC)C(C(=O)OC)CC2 (centres undefined)	.	.	?	.	?	.
CCOCc1c(C(=O)Nc2ccc3nc(N4CCOCC4)sc3c2)oc2ccccc12	.	?	?	20µM	?	.
COC(=O)Cn1c(=N)n(CCN2CCCCC2)c2ccccc21	.	.	.	.	.	.
Cc1cccc(C(=O)Nc2cc(OCc3cccc(F)c3)c(Cl)cc2Cl)c1	.	.	.	.	.	.
O=CNc1ccc2c3c(cccc13)-c1ccccc1-2	/	.	.	.	2.8µM	.
COc1cc2cc(CNc3ccccc3)c(=O)n(CC(=O)Nc3cc(C)cc(C)c3)c2cc1OC	/	.	/	.	/	.
CCN(CC(=O)Nc1ccc2c(c1)OCO2)Cc1nc2ccccc2c(=O)[nH]1	.	.	.	.	.	-100.1
COCC(=O)N1c2nc(-c3ccco3)nn2C2(CCCCC2)[C@@H]2CCCC[C@@H]21	/	.	.	.	/	.
Cc1ccc2oc(=O)n(Cc3ccccc3Cl)c2c1	/	.	.	.	/	.
COc1ccc(NC(=O)c2ncoc2-c2ccco2)cc1Cl	/	.	/	.	/	.
Cc1ccc(C(=O)NCC(c2ccco2)S(=O)(=O)c2ccccc2)cc1C (centres undefined)	/	.	/	.	/	.
CCS(=O)(=O)c1ccc2oc(SCC(=O)NCCc3ccc(F)cc3)nc2c1	.	.	.	?	.	?
CCOC(=O)c1sc(=S)n(C)c1NC(=O)c1ccc(C(C)(C)C)cc1	.	?	14.1µM	25.1µM	.	-72.9
CC(NC(=O)CSC1=NCCS1)c1ccccc1 (centres undefined)	.	.	.	.	.	-76.0
O=C(Nc1ccc(S(=O)(=O)N2CCCC2)cc1)C1CCCN1C(=O)c1cccs1 (centres undefined)	.	.	.	.	.	-100.6
COc1cccc(C(=O)Nc2ccc(S(=O)(=O)NCc3ccco3)cc2)c1	.	.	.	.	25µM	.
O=C(Nc1ccncc1)c1cccc(S(=O)(=O)N2CCN(c3ccc(F)cc3)CC2)c1	.	?	?	20µM	?	-71
c1ccc(N2CCN(c3nc(-c4ccccn4)nc4ccccc34)CC2)cc1	.	?	?	?	3.2µM	-99
COc1ccc(OC)c(COC(=O)c2cc([N+](=O)[O-])ccc2N2CCOCC2)c1	.	/	/	.	8.9µM	.
CCCN(CC(=O)Nc1ccccc1C)C(=O)C1CCN(S(=O)(=O)c2ccc(C)c(C)c2)CC1	/	/	/	.	/	-61.4
CC(C)(C)c1ccc(COC(=O)Nc2ccc(F)cc2)cc1	.	.	?	.	.	.
CN(c1ccccc1)S(=O)(=O)c1cccc(NC(=O)CN2C(=O)NC3(CCCCC3)C2=O)c1	.	/	/	.	3.2µM	.
COc1ccc(C(O)c2ncc(-c3ccccc3Cl)[nH]2)cc1 (centres undefined)	/	/	/	.	/	-74
SMILES	SARS PLP yeast	Lassa entry inh	Marburg entry inh	FMDV inh	HCV inhibitor	HCMV inh
CNC(=O)Cn1c(=O)c2cccn2c2ccc(F)cc21	/	.	/	.	/	.
CN(C)C(=O)OC1CNC(C#Cc2cc3ncnc(Nc4ccc(OCc5cccc(F)c5)c(Cl)c4)c3s2)C1 (centres undefined)	/	5µM	/	/	/	/
CCOc1ccc(C(=O)CSc2nc3cc(C(=O)NC4CCCC4)ccc3c(=O)n2CC2CCCO2)cc1 (centres undefined)	/	.	/	.	/	.
COc1ccc(N2CC(O)=C(c3n(C)c4ccccc4[n+]3C)C2=N)cc1	.	.	.	.	.	-81
O=C(c1ccc(F)cc1F)N1CCCC(c2nc(-c3ccc(F)cc3)no2)C1 (centres undefined)	.	?	.	.	11µM	.
COC1=C(C)C(=O)C2=C(C1=O)C1C3CC4=C(C(=O)C(OC)=C(C)C4=O)C(CNC(=O)C(C)=O)N3C(C#N)C(C2)N1C (centres undefined)	/	?	?	?	?	-97
CC(=O)Nc1ccc(OCc2cccc3ccccc23)cc1	?	/	/	.	.	-79
COc1cc(C(=O)Nc2cccc(-c3nc4ncccc4o3)c2C)cc(OC)c1OC	.	.	.	.	?	-106
N#CNC(=Nc1ccccc1)SCc1ccc(C(=O)O)cc1	.	.	.	.	.	.
